Unmarked numbers belong to inactive results. The source made the active and inactive calls. Cut-off read from the data, not from the text of the source, unless noted: active = inhibition above about 25%; inactive = the rest.

The target in assay [1] is Nuclear receptor coactivator 3 (Homo sapiens) (UniProt Q9Y6Q9). The experiment in a line: NCOA3 GAL4-fusion reporter inhibition – cell-based, luminescence, quadruplicate, confirmation (AID 588792;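 active = mean inhibition over 43.08%, the solvent-only control mean plus 3 SD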;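 note: 0% = DMSO treated cells and 100% = gossypol at 36 µM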). The note with it: HEK293 GAL4-SRC3 luciferase reporter, at 3.6 µM, active compounds read high.
For assay [2], the system named is transactivating tegument protein VP16 (Human herpesvirus 1), Gal4-VP16 luciferase reporter. Nature of the assay: repression of VP16-driven luciferase reporter – cell-based, luminescence, high throughput, counter-screen for SRC3 inhibitor project (AID 588794; in the data active = inhibition above about 30%). The note with it: mammalian cells, at 3.6 µM, active compounds read high.
Assay [3] addresses Nuclear receptor coactivator 1 (Homo sapiens) (UniProt Q15788). The experiment in a line: NCOA1 GAL4-fusion reporter inhibition – cell-based, luminescence, quadruplicate, confirmation (AID 588820;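 active = mean inhibition above 46.68%, the untreated control wells mean plus 3 SD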;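 note: 0% = DMSO wells and 100% = gossypol 36 µM treated wells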). The note with it: HEK293 GAL4-SRC1 luciferase reporter, at 3.6 µM, active compounds read high.
Assay [4] in a line: repression of VP16-driven luciferase reporter – cell-based, luminescence, high throughput, counter-screen for SRC1 inhibitor project (AID 588824). The note with it: cell-based VP16 transactivation luciferase luminescence; at 3.6 µM; active compounds read high.

Nuclear receptor coactivator 1 (Homo sapiens), sequence (Q15788 whole entry, looked up, the tested form may be a part): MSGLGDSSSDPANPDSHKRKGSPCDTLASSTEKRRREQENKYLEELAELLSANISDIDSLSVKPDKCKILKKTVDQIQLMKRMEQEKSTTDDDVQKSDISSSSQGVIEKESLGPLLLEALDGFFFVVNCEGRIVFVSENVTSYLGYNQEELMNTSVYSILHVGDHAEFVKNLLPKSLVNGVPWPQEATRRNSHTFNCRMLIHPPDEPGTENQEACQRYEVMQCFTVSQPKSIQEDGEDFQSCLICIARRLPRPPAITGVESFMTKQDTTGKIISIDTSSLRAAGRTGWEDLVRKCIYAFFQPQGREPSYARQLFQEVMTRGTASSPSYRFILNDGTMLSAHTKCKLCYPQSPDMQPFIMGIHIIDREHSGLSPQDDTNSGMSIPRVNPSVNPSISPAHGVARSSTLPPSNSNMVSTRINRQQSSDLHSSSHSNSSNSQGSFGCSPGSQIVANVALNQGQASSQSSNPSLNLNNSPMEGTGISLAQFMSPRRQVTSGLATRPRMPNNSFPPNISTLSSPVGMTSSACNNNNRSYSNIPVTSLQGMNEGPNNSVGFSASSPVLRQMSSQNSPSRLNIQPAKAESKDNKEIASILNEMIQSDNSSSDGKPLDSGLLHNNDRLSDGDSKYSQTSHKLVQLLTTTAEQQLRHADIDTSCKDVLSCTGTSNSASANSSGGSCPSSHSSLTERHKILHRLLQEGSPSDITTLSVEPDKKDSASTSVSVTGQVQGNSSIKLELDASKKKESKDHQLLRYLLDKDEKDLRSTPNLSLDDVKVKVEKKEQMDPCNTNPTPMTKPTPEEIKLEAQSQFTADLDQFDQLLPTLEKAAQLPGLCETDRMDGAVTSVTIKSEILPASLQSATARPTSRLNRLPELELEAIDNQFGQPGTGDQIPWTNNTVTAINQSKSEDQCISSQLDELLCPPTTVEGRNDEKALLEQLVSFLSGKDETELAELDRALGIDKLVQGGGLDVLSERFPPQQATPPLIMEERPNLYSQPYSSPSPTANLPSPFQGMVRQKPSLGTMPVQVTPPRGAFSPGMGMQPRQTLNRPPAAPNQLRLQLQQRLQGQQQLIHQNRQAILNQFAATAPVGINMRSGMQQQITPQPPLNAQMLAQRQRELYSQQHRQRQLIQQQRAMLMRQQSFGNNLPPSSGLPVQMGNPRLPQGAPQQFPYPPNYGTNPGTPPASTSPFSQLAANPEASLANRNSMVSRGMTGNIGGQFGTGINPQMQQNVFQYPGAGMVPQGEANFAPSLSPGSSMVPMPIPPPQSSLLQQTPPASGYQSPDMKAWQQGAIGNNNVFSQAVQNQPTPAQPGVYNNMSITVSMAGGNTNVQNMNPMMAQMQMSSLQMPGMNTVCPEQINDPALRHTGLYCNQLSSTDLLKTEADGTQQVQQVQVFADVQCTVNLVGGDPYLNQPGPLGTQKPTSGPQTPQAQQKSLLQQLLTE
Nuclear receptor coactivator 3 (Homo sapiens), sequence (Q9Y6Q9 whole entry, looked up, the tested form may be a part): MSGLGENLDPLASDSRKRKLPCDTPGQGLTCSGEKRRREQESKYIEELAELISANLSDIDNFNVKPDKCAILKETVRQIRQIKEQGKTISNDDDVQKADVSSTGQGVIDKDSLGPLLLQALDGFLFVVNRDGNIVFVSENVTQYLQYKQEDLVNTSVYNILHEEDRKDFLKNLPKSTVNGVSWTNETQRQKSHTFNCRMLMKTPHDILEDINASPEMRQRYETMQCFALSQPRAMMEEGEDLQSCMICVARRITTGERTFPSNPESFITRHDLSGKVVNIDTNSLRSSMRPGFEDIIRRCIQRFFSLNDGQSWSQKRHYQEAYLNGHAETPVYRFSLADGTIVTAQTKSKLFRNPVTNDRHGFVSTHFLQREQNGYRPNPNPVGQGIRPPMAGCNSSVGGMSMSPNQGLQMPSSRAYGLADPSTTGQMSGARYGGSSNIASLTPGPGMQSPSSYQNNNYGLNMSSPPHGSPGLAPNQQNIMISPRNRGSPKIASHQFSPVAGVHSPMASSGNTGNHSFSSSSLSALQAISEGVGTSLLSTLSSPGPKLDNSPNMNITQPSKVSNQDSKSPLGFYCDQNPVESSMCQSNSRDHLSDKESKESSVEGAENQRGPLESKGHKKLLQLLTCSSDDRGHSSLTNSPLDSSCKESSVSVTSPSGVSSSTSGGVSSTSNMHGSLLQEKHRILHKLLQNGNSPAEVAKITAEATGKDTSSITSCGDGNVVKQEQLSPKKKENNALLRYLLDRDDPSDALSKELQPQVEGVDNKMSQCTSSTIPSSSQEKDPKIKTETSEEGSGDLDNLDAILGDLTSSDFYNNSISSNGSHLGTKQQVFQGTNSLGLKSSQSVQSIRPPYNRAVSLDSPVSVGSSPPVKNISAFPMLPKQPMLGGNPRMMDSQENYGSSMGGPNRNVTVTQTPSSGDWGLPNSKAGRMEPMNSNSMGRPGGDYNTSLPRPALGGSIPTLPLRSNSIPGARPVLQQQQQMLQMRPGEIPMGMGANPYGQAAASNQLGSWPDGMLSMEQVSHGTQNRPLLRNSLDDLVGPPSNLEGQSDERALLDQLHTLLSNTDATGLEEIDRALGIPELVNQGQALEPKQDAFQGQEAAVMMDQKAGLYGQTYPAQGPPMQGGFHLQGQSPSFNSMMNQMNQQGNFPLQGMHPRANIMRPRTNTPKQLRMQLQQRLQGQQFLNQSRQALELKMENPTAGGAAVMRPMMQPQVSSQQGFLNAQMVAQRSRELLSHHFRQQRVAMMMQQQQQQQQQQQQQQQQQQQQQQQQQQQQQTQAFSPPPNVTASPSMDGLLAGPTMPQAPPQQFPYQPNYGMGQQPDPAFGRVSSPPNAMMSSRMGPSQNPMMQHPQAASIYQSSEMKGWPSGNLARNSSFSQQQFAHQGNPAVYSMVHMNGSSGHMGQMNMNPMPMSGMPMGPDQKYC

With `COC1C(OC(=O)/C=C/C=C/C=C/C=C/C(=O)O)CCC2(CO2)C1C1(C)OC1CC=C(C)C` (configuration not stated) (tested in a mixture with another compound), the inhibition in assay [1] is 17.6%; in assay [2], 20.7%; in assay [3] it was 9.4%; in assay [4], 20.7%.

Consider `COc1ccc2[nH]c(=O)c(CN(CCN3CCCC3)C(=O)Nc3ccccc3Cl)cc2c1`, for which the inhibition was 31.9% in assay [1], 20.4% in assay [2], 36% in assay [3] and 18.6% in assay [4].

With `CCOC(=O)CC(=O)CSc1nccc(-c2cccnc2)n1`, the inhibition in assay [1] is 37.5%; in assay [2], 15.3%; in assay [3], 16.4%; in assay [4], 10.1%.

For `COc1ccc(CN(C)C(=O)c2ccc(OCC(=O)Nc3cccc(C(F)(F)F)c3)c(OC)c2)cc1`, the inhibition is 4.69% in assay [1], 24.7% in assay [2], 2.4% in assay [3] and 20.5% in assay [4].

Consider `COc1ccc(/C=C2\N=C(C(C)(C)C)OC2=O)c(OC)c1`, for which the inhibition in assay [1] is 9.73%; in assay [2], 19.2%; in assay [3], 10%; in assay [4] it was 3.16%.

`COc1cc(Cl)cc(/C=N\NC(=O)c2ccc3c(c2)OCO3)c1O`: the inhibition in assay [1] was 24.7%; in assay [2] it was 33.3% (active); in assay [3], 30.5%; in assay [4] it was 33.6% (active).

Turning to `O=C(Nc1nc(-c2ccc(S(=O)(=O)N3CCOCC3)cc2)cs1)c1ccccc1`, the inhibition is 0.95% in assay [1], 19% in assay [2], -17.1% in assay [3] and 12.6% in assay [4].

On to `CCOC(=O)c1c(C)c2c(=O)[nH]cnc2n1-c1ccccc1`, for which the inhibition in assay [1] was 51.5% (active); in assay [2], 36.8% (active); in assay [3], 59.9% (active); in assay [4], 39.9% (active).
